Compound activity (PubChem)
A selection: hits, their analogues and other compounds. The true share with any hit is near 3.9%.
Peg3 prom inh-1 – reduces Peg3 promoter-driven luciferase expression in HeLa; inhibition, % at 20 µM; HeLa PEG-Prom luciferase reporter, luminescence, overnight; AID 588405; actives 1.7% (n = 360,000);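 active = inhibition of at least 50% at 20 µM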
TWEAK-Fn14 inh – inhibitors of TWEAK-Fn14 interaction signaling. TWEAK-stimulated Fn14 reporter cells, luciferase luminescence, 8 h. inhibition, % at 10 µM. actives 2% (n = 360,000); in the data active = inhibition above about 50%
HIF-2a block – inhibitors of HIF-2a; 786-0 RCC cells HIF-2a reporter, luciferase luminescence, overnight; actives 0.72% (n = 360,000); inhibition, % at 18.8 µM; AID 624352;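 active = inhibition of the luminescence signal of 40% or more relative to plate controls, in a single-dose primary screen at 18.75 µM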
TROY signal inh – inhibitors of TROY-dependent NF-kB signaling; Q293 LMP1-TROYcd NF-kB luciferase reporter, 4 h; inhibition, % at 10 µM; actives 0.98% (n = 360,000);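 active = compounds whose plate-normalised and pattern-corrected inhibition of the luciferase reporter signal at the single screening dose is 50% or more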
KKLEB cytotox – counter-screen for CF NF-kB inhibitors: cytotoxicity; KKLEB CF airway cells viability, ATPlite luminescence, overnight; active compounds read low; cells stimulated with P. aeruginosa culture filtrate; activity change (cytotoxicity), % at 5 µM; actives 0.36% (n = 360,000);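 active = corrected activity change at or below -50% at 5 µM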
CF NFkB block – blocks PAF-induced NF-kB reporter in cystic fibrosis cells; KKLEB NF-kB-GFP reporter, GFP fluorescence overnight; inhibition, % at 5 µM; actives 0.86% (n = 360,000); AID 588850;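 active = at least 50% inhibition at 5 µM, scaled per plate between neutral and stimulator controls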;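 also: PAF is a Pseudomonas aeruginosa culture filtrate used as stimulus; plate controls were PAF-stimulated DMSO wells for no effect and unstimulated DMSO wells for full effect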
Peg3 prom inh-2 – Peg3 promoter inhibition confirmation. shares compounds with Peg3 prom inh-1. HeLa PEG-Prom luciferase reporter, luminescence, overnight. actives 84% (n = 1,300). inhibition, % at 20 µM;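 active = at 20 µM dose, 40% or more inhibition averaged across four replicates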
* = called active by the depositor.

Results for CCC/C=C/c1ccc(CN2C(C)C(=O)N(Cc3cn(Cc4ccco4)nn3)CCS2(=O)=O)cc1 (stereo unspecified) ?
Peg3 prom inh-1: 14; TWEAK-Fn14 inh: 29; HIF-2a block: -3; TROY signal inh: 7; KKLEB cytotox: -10; CF NFkB block: 20

How did O=[N+]([O-])c1ccc2c(c1)Cc1cc(F)ccc1-2 do in these assays?
Peg3 prom inh-1: -8; TWEAK-Fn14 inh: -28; HIF-2a block: -29; TROY signal inh: -29; KKLEB cytotox: -7; CF NFkB block: -54

Results for CSc1nnc(NC(=O)c2ccc3c(c2)OCO3)s1 ?
Peg3 prom inh-1: 52*; TWEAK-Fn14 inh: 92*; HIF-2a block: -13; TROY signal inh: 71*; KKLEB cytotox: 0; CF NFkB block: -8; Peg3 prom inh-2: 15

Results for FC(F)(F)c1cc(CCN2CCNC[C@@H]2c2ccccc2)cc(C(F)(F)F)c1 ?
Peg3 prom inh-1: 15; TWEAK-Fn14 inh: 20; HIF-2a block: -5; TROY signal inh: 5; KKLEB cytotox: 2; CF NFkB block: -11

How did O=C(NC(=S)N1CCN(c2nc(-c3ccccc3)cs2)CC1)c1cccnc1 do in these assays?
Peg3 prom inh-1: -40; TWEAK-Fn14 inh: -15; HIF-2a block: -69; TROY signal inh: -10; KKLEB cytotox: 0; CF NFkB block: -2

How did C[C@]12c3[nH]c4ccc(Cl)cc4c3CCN1C(=O)[C@@H](CC(=O)NCc1cccc(C(F)(F)F)c1)C[C@@H]2C(=O)N1CCOCC1 do in these assays?
Peg3 prom inh-1: 33; TWEAK-Fn14 inh: 21; HIF-2a block: -11; TROY signal inh: 15; KKLEB cytotox: 1; CF NFkB block: -6

How did CC(C)CC(N)c1csc(NC(=O)Nc2ccccc2C(C)(C)C)n1 (stereo unspecified) do in these assays?
Peg3 prom inh-1: 67*; TWEAK-Fn14 inh: 11; HIF-2a block: -5; TROY signal inh: 3; KKLEB cytotox: -12; CF NFkB block: -12; Peg3 prom inh-2: 91*

Results for Cc1ccc(C(=O)N/N=C/C2=Cc3ccccc3OC2C)cc1 (stereo unspecified) ?
Peg3 prom inh-1: -133; TWEAK-Fn14 inh: -1; HIF-2a block: -138; TROY signal inh: -17; KKLEB cytotox: 5; CF NFkB block: -7

Results for COc1ccc2oc(-c3ccc(NC(=O)c4ccc(N5CCOCC5)c([N+](=O)[O-])c4)cc3)nc2c1 ?
Peg3 prom inh-1: 29; TWEAK-Fn14 inh: -48; HIF-2a block: 19; TROY signal inh: 30; KKLEB cytotox: -60*; CF NFkB block: 54*

Results for CN1Cc2c(N3CCOCC3)nc3sc(C(=O)c4ccc(Br)cc4)c(N)c3c2CC1(C)C ?
Peg3 prom inh-1: 80*; TWEAK-Fn14 inh: -61; HIF-2a block: -7; TROY signal inh: -10; KKLEB cytotox: -14; CF NFkB block: -5; Peg3 prom inh-2: 97*

What do the screens show for `O=C(Nc1nc2cc3c(cc2s1)OCCO3)C1=COCCO1`?
Peg3 prom inh-1: 97*; TWEAK-Fn14 inh: 104*; HIF-2a block: 80*; TROY signal inh: 87*; KKLEB cytotox: -56*; CF NFkB block: -4; Peg3 prom inh-2: 82*

How did CCOC(=O)C1(C)NC(c2cccs2)C2C(=O)N(c3ccccc3)C(=O)C21 (stereo unspecified) do in these assays?
Peg3 prom inh-1: 9; TWEAK-Fn14 inh: 19; HIF-2a block: 9; TROY signal inh: 6; KKLEB cytotox: 14; CF NFkB block: -9

How did COc1ccc(-n2cnc3sc(-c4ccccc4)cc3c2=O)cc1 do in these assays?
Peg3 prom inh-1: -243; TWEAK-Fn14 inh: 1; HIF-2a block: -187; TROY signal inh: -80; KKLEB cytotox: 10; CF NFkB block: -5

Results for COc1cccc(NC(=O)C(=O)N/N=C(\C)CC(=O)Nc2ccc(NC(C)=O)cc2)c1 ?
Peg3 prom inh-1: -171; TWEAK-Fn14 inh: -31; HIF-2a block: -204; TROY signal inh: -45; KKLEB cytotox: -1; CF NFkB block: -4

What do the screens show for `CC(C)(C)c1ccc(OCCCNCc2ccccc2)cc1`?
Peg3 prom inh-1: 112*; TWEAK-Fn14 inh: -1; HIF-2a block: 13; TROY signal inh: -1; KKLEB cytotox: -10; CF NFkB block: 8; Peg3 prom inh-2: 61*

Results for Cc1ccc(C(=O)Nc2cc3ccccc3oc2=O)cc1 ?
Peg3 prom inh-1: 90*; TWEAK-Fn14 inh: 102*; HIF-2a block: 49*; TROY signal inh: 88*; KKLEB cytotox: -46; CF NFkB block: 18; Peg3 prom inh-2: 62*

Results for O=C(CNC(=O)C(c1ccccc1)c1ccccc1)N/N=C/c1ccc(O)cc1O ?
Peg3 prom inh-1: 51*; TWEAK-Fn14 inh: 4; HIF-2a block: 9; TROY signal inh: 13; KKLEB cytotox: -6; CF NFkB block: 27; Peg3 prom inh-2: 65*

How did OCC[C@H]1C[C@@H](O)[C@H](O)[C@]2(CCc3ccccc3CO2)O1 do in these assays?
Peg3 prom inh-1: 4; TWEAK-Fn14 inh: 19; HIF-2a block: -2; TROY signal inh: -3; KKLEB cytotox: -2; CF NFkB block: -5

Results for Cc1ccccc1-n1c(-c2csc(C)c2C)n[nH]c1=S ?
Peg3 prom inh-1: -81; TWEAK-Fn14 inh: 22; HIF-2a block: -67; TROY signal inh: 21; KKLEB cytotox: 1; CF NFkB block: 11

Results for COCOCCn1cc(CN2CCS(=O)(=O)N(Cc3ccc(-c4ccc(Cl)c(Cl)c4)cc3)C(C(C)C)C2=O)nn1 (stereo unspecified) ?
Peg3 prom inh-1: 61*; TWEAK-Fn14 inh: 35; HIF-2a block: -50; TROY signal inh: 29; KKLEB cytotox: -7; CF NFkB block: 8; Peg3 prom inh-2: 46*

Results for Cc1ccc(-c2ccc(CN3C(CC(C)C)C(=O)N(Cc4cn(Cc5ccco5)nn4)CCS3(=O)=O)cc2)cc1 (stereo unspecified) ?
Peg3 prom inh-1: 5; TWEAK-Fn14 inh: 3; HIF-2a block: 16; TROY signal inh: -7; KKLEB cytotox: -5; CF NFkB block: 39

Results for COc1ccccc1[C@@H]1C(c2cccc(Cl)c2)=NN(c2ccc(Br)cc2)[C@H]1C(=O)N1CCOC1=O ?
Peg3 prom inh-1: -3; TWEAK-Fn14 inh: 17; HIF-2a block: 0; TROY signal inh: 1; KKLEB cytotox: -2; CF NFkB block: 12

Results for CN(C)CCCN(C(=O)c1ccc(S(=O)(=O)N(C)Cc2ccccc2)cc1)c1nc2cc3c(cc2s1)OCO3 ?
Peg3 prom inh-1: 68*; TWEAK-Fn14 inh: -8; HIF-2a block: 5; TROY signal inh: 19; KKLEB cytotox: -29; CF NFkB block: 17; Peg3 prom inh-2: 89*

What do the screens show for `COc1ccc(NC(=O)Nc2ccc3c(c2)C(=O)N([C@H](C)CO)C[C@H](C)[C@H](CN(C)Cc2ccc(C(=O)O)cc2)OCCCC[C@@H](C)O3)cc1`?
Peg3 prom inh-1: -5; TWEAK-Fn14 inh: -16; HIF-2a block: 6; TROY signal inh: 8; KKLEB cytotox: 15; CF NFkB block: 9
